In the library only some 8% were active in any assay of this set; here they are far more common.
RORg inh = ROR gamma (mouse) transcription inhibition | AID 2551 | Drosophila S2 Gal4-RORgamma UAS-luciferase reporter, 20 h | P51450 | Potency, µM (highest dose often 53.6 µM), most hits filed as inhibitors | 310,000 compounds, 5.4% hits; also: nearly all actives have a fitted effect of over 60% in size
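Stable Schneider cell line, Gal4 DNA-binding domain fused to ROR gamma, UAS-luciferase. Cmpd 1 hr RT → CuSO4 700 uM final → 20 hr RT → luciferase reagent 10 min → luminescence.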
ELG1 repair inh = inhibitors of ELG1-dependent DNA repair in HEK293T cells | HEK293T ELG1-luciferase reporter, luminescence, 16 h; DNA damage induced by 5-fluorouridine | Potency, µM (doses to about 46.1 µM), most hits filed as inhibitors | AID 504467 | 330,000 compounds, 2.3% hits; also: nearly all actives have a fitted effect of over 55% in size
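Quantitative HTS, concentration-response format. 2,000 cells/well co-treated with 5-fluorouridine and compound, 16 hr in 5% CO2 at 37 °C; ONE-Glo luminescence read after 30 min.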
Coupling enz = inhibits coupling enzyme system, counter-screen for aldolase hits; coupling enzyme system counterscreen, AmpLite Red fluorescence; activity change, negative = inhibition, % at 58.2 µM, hits read low; 290,000 compounds, 0.67% hits; AID 2472; in the data active = activity change below about -30%
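First, compound is pin-transferred into glyceraldehyde-3-phosphate coupling-enzyme reagent at 57.5 uM final and held 10 min at RT. Next, substrate, coupling system and AmpLite Red are added. After 20 min RT, fluorescence (525/598 nm) is read.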
TSHR antagonist = human thyrotropin receptor antagonism | activity change, negative = inhibition, % at 11.5 µM | TSHR-expressing cells, TSH-stimulated cAMP HTRF, 2 h; active compounds read low | P16473 | 330,000 compounds, 0.2% hits;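 active = activity change below a set negative limit, meaning inhibition stronger than a set level, cut at about -70% in these data; inconclusive = activity change between two set negative limits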
Target sequence (P16473 whole entry, looked up): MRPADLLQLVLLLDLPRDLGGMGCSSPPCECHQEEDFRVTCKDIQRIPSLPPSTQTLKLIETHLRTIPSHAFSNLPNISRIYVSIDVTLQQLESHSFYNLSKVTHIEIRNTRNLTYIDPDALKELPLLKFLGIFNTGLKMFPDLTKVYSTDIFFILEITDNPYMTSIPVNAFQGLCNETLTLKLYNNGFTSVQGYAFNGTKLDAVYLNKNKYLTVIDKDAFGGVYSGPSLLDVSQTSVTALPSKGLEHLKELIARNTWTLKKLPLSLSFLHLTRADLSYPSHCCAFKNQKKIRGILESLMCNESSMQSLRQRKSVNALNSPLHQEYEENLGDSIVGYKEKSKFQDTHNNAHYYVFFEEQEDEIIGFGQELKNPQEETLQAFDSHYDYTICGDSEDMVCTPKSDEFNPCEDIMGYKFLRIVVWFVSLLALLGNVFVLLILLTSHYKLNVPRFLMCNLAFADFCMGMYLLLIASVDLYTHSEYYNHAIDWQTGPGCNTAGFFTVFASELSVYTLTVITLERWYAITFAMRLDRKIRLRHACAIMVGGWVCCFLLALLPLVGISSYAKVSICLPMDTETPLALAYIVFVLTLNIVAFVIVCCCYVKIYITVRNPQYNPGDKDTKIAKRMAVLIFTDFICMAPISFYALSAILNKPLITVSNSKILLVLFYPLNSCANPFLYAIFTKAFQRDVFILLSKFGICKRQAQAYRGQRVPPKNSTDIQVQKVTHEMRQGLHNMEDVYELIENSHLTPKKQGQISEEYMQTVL
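Competitive HTRF cAMP read-out (cryptate anti-cAMP antibody, cAMP-d2; 30 min, room temperature) in freshly harvested TSHR cells. Compounds added before TSH at EC80 (4nM final), followed by 2 hours' incubation at 37 deg C.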
VP16 counter = counter-screen for ROR gamma inhibitors: Gal4-VP16 reporter | Potency, µM (highest dose often 53.6 µM), hits mostly inhibitors | 310,000 compounds, 3.5% hits | AID 2546 | Drosophila S2 Gal4-VP16 UAS-luciferase, luminescence, 20 h;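 also: Gal4-VP16 expression switched on by copper sulfate through the metallothionein promoter; nearly all actives have a fitted effect of over 50% in size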
Of the large screens only hits and unclear results are named; the others gave an inactive call. Unless noted, calls follow the shape of the dose curve; as a rule, active = well fitted curve in the direction sought with a large enough effect; inconclusive = small, poorly fitted or top-dose-only effect, or another doubt; inactive = no such curve, though single readings can be large; an effect the other way counts as inactive or inconclusive.

CC(C)(C)C(=O)NC(=S)Nc1cc(C(F)(F)F)ccc1N1CCOCC1	RORg inh 13µM, VP16 counter inconclusive
Cc1ccc(C(=O)N/N=C/c2ccc(-c3ccccc3[N+](=O)[O-])o2)cn1	Coupling enz -61.4
CC(C)S(=O)(=O)c1csc(NC(=O)Nc2cc(Cl)ccc2Cl)c1Cl	ELG1 repair inh 20.6µM
Cc1cc(C)cc(Cn2ncc(Cl)c(Cl)c2=O)c1	RORg inh inconclusive, ELG1 repair inh inconclusive, VP16 counter 11.2µM
CCN(CC)S(=O)(=O)c1cccc(-c2n[nH]c(=S)n2CC(C)C)c1	RORg inh 8.91µM
C[C@H]1C(=O)N(C)CCN1C(=O)c1cccc(OC2CCN(CC(C)(C)C)CC2)c1	ELG1 repair inh inconclusive (no result: Coupling enz)
Cc1ccccc1C(=O)NC(=S)N(C)C1CCCCC1	RORg inh inconclusive, VP16 counter 2.8µM
COc1ccc(-c2cc(=O)oc3c(C)c(O)ccc23)cc1	ELG1 repair inh 8.2µM
CCOc1ccc(-c2[nH]ncc2Oc2cccc(OC)c2)c(O)c1	RORg inh 11.2µM, VP16 counter inconclusive
Nc1c(-c2n[nH]c(=S)n2-c2ccc(Cl)cc2Cl)cnn1-c1ccccc1	RORg inh 2.8µM
COc1cc(C2NC(=O)C(C#N)=C(S)N2c2ccccc2)ccc1OC(C)C (stereo unspecified)	RORg inh 10µM, VP16 counter inconclusive
O=C(CSc1nnc(-c2cccnc2)o1)Oc1ccccc1	ELG1 repair inh inconclusive
CCC(=O)N1CCN(c2ccccc2NC(=O)c2ccc(-c3cccc([N+](=O)[O-])c3)o2)CC1	ELG1 repair inh 9.2µM
CCN(CC)CCn1c(NCc2ccco2)nc2ccccc21	none
S=c1nc(-c2ccccc2)n(CCCN2CCOCC2)c2c1CCCC2	RORg inh inconclusive
CCNC(=O)COC(=O)C1C(C(=O)OCC)=C(C)NC(C)=C1C(=O)OCC	none
O=C(CNC(=O)C1CCCCC1)NNC(=O)c1ccccc1Br	none (no result: Coupling enz)
Cc1cc(C(=O)Nc2ccccc2C)n(-c2ccccc2)n1	none
Cc1ccc(NC(=S)NCCN(C2CCCCC2)C2CCCC2)cc1	RORg inh 11µM
C=CCC1(/C=N/O)CCOC(C)(C)C1 (stereo unspecified)	none
CN(C)C(=O)CSc1ccc(S(=O)(=O)N2CCOCC2)cn1	none (no result: RORg inh, Coupling enz, VP16 counter)
CCOC(=O)N1CCN(S(=O)(=O)c2ccc3c(c2)SCC(=O)N3)CC1	ELG1 repair inh 20.6µM
CCc1ccccc1NC(=S)N1CCN(c2cccc(OC)c2)CC1	RORg inh 10µM, VP16 counter inconclusive
CC(C)CCNC(=O)c1ccc(NC(=O)C2=CSCCO2)cc1	none (no result: Coupling enz)
O=C1CNC(=O)/C(=C/c2cccs2)N1	none
CC1CCN(C(=O)c2ccc3c(c2)OCO3)CC1	none (no result: Coupling enz)
CCCCCCCN1CCC(=O)N([C@H](CO)CC(C)C)CC1	none
COc1ccc(Cl)cc1NC(=O)CN(C)C(=O)Cc1n[nH]c(=O)c2ccccc12	none (no result: RORg inh, Coupling enz, VP16 counter)
CC(C)CC(=O)Nc1ncc([N+](=O)[O-])s1	ELG1 repair inh inconclusive, VP16 counter inconclusive
CSc1cccc(NC(=S)N2CCCN(Cc3ccc(F)cc3)C2)c1	RORg inh inconclusive
Cc1cc(NCCCn2ccnc2)n2nc(C)c(-c3ccccc3)c2n1	ELG1 repair inh inconclusive
O=C(CN1C(=O)NC2(CCCc3ccccc32)C1=O)NC1CCCCC1 (stereo unspecified)	none (no result: RORg inh, Coupling enz, VP16 counter)
Cc1nc2cnc(Oc3cccc(Cl)c3)nc2n(CCc2ccccc2)c1=O	none (no result: ELG1 repair inh, TSHR antagonist)
Cc1cc(O)c(C(C)C)cc1C1(c2cc(C(C)C)c(O)cc2C)OC(=O)c2ccccc21	RORg inh inconclusive, ELG1 repair inh 16µM, VP16 counter 13µM
CCC1CC=CC2C1C(=O)N(Cc1ccccc1)C2c1ccc(OC)c(Cl)c1 (stereo unspecified)	VP16 counter inconclusive (no result: ELG1 repair inh, TSHR antagonist)
CCN1CCN(C(=O)/C(=C/c2cccs2)NC(=O)c2ccc(C)c(C)c2)CC1	none (no result: Coupling enz)
O=C(/C=C/c1ccccc1)Nc1nnc(-c2ccco2)o1	RORg inh 2.24µM, VP16 counter 5.01µM
Nc1ccc2nc(-c3ccccc3)sc2c1	RORg inh 8.9µM, VP16 counter inconclusive (no result: ELG1 repair inh, TSHR antagonist)
Cc1nn2c(N3CCCC3)c3c(nc2c1-c1ccccc1)CCC3	ELG1 repair inh inconclusive
COc1ccccc1Nc1nc(-c2sc(NC(=O)c3ccccc3)nc2C)cs1	none
CCN[C@@H]1CN(CCCOC)S(=O)(=O)c2sc(S(N)(=O)=O)cc21	none (no result: ELG1 repair inh, TSHR antagonist)
COc1ccc(/C=N/NC(=O)c2cccc([N+](=O)[O-])c2)cc1OS(=O)(=O)c1ccc(C)cc1	RORg inh 4µM, ELG1 repair inh inconclusive, VP16 counter inconclusive
CNC(=S)NCc1ccc(OC)cc1	none
Cc1ccc(-c2n[nH]c(=S)nc2-c2ccc(C)cc2)cc1	RORg inh 5µM, VP16 counter inconclusive
COC(=O)N/N=C/c1c(C)c(C(=O)c2ccc(F)cc2)n2ccccc12	ELG1 repair inh 23.1µM
CC[C@@](C)(NS(=O)(=O)OCC(Cl)(Cl)Cl)c1ccccc1	none
CCOC(=O)c1c(C)[nH]sc1=S	RORg inh 6.31µM, VP16 counter inconclusive
c1ccc2c(OCCCN3CCCCCC3)cccc2c1	none
COc1ccc(/C(N)=N/OC(=O)c2ccco2)cc1	RORg inh 7.9µM, ELG1 repair inh inconclusive, VP16 counter 10µM
COCCSc1nnc(NC(=O)CSCc2ccccc2)s1	RORg inh 7.94µM, VP16 counter inconclusive
CC(C)(C)c1cn(-c2ccccc2)c(=S)[nH]1	RORg inh 7.1µM, VP16 counter 7.9µM
CCCc1nn2c(=O)cc(CSCC(=O)Nc3cccc(OC)c3)nc2s1	ELG1 repair inh inconclusive
CNC(=S)N/N=C/c1ccc(-c2ccc(Cl)c([N+](=O)[O-])c2)o1	RORg inh 4.5µM, ELG1 repair inh inconclusive, VP16 counter 3.5µM
CCC(C)Nc1nc(C)nc2c1oc1ccccc12 (stereo unspecified)	ELG1 repair inh inconclusive, VP16 counter inconclusive
CCCc1cc(-c2n[nH]c(=S)n2-c2cccc(C)c2)cs1	RORg inh 1.4µM, VP16 counter inconclusive
C/C(=N\Nc1nc2ccc(Cl)cc2o1)c1ccccc1	RORg inh 2.5µM, ELG1 repair inh inconclusive, VP16 counter inconclusive

Compound activity (PubChem BioAssay)
